Screening results from PubChem BioAssay.
SW480 rereplic: A quantitative high throughput screen for small molecules that induce DNA re-replication in SW480 colon adenocarcinoma cells. SW480 DNA re-replication, Hoechst DNA content imaging, 48 h. hit rate 1.8% among 340,000. Potency, µM (series often up to 46.1 µM), for the others: at the top dose re-replication activation, usual class: activators. AID 624297, 2012; note: % of control where 0% means no effect; nearly all actives have a fitted effect of over 55% in size
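Readout is total intensity of Hoechst-stained nuclei, excited at 405 nm and collected at 500-530 nm. Compound treatment lasted 48 hr at 37 C in 5% CO2 before staining.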
MCF10A rereplic: A quantitative high throughput screen for small molecules that induce DNA re-replication in MCF 10a normal breast cells. MCF 10A DNA re-replication, Hoechst nuclear intensity, 48 h. hit rate 2.9% among 350,000. Potency, µM (doses to about 46.1 µM), inactives show top-dose activity, positive = re-replication, hits mostly activators; note: % of control where 0% means no effect; nearly all actives have a fitted effect of over 50% in size
HT1080NT lethal: qHTS for induction of synthetic lethality in tumor cells producing 2HG: qHTS for the HT-1080-NT fibrosarcoma cell line. Potency, µM (highest dose often 46.1 µM), inactives show top-dose activity, negative = less viability, most hits filed as cytotoxic. HT-1080-NT fibrosarcoma viability, CellTiter-Glo ATP luminescence, 48 h. hit rate 1.6% among 360,000;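 note: NT is the 2HG producing partner of a matched IDH1 knockdown line; 0% = DMSO-treated cells and -100% = media-only wells without cells; nearly all actives have a fitted effect of over 55% in size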
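750 cells/well, RPMI + 5% FBS; 2 h settle, compound pin-transfer, 48 h at 37 degrees C. CellTiter-Glo 10 min RT, luminescence. Normalized to DMSO and media-only wells.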
HT1080 IDH1KD tx: qHTS for induction of synthetic lethality in tumor cells producing 2HG: qHTS for the HT-1080-IDH1KD cell line. HT-1080 IDH1 knockdown viability, ATP luminescence, 48 h. Potency, µM (doses to about 46.1 µM), for the others: at the top dose activity, negative = toxicity, hits mostly cytotoxic. hit rate 2% among 360,000;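 note: 0% = DMSO wells and -100% = cell-free medium wells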
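HT-1080-IDH1KD cells (IDH1 knocked down), 750/well in RPMI with 5% FBS, treated with compound 48 h at 37 degrees C. Viability by CellTiter-Glo luminescence, normalised to DMSO and no-cell wells; concentration-response curves classed.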
KB-V1 MDR tox: qHTS assay for MDR1-selective chemotherapeutics: Primary screen using the drug-selected MDR subline cells KB-V1; KB-V1 MDR cells viability, CellTiter-Glo, 72 h; Potency, µM (doses to about 46.1 µM), usual class: cytotoxic; hit rate 3.4% among 400,000; AID 1347076, 2019; note: % is set by controls: 0 for no effect and ±100 for the full control effect; nearly all actives have a fitted effect of over 60% in size
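Drug-selected KB-V1 cells, grown in DMEM lacking phenol red with 10% FBS, receive compound titrations; after three days at 37 degrees C, surviving cell ATP is quantified by CellTiter-Glo luminescence and responses normalized and curve-fitted.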
KB-3-1 tox: qHTS assay for MDR1-selective chemotherapeutics: Primary screen using the parental adenocarcinoma cell KB-3-1; KB-3-1 viability, CellTiter-Glo ATP luminescence, 72 h; Potency, µM (titrated, usually from 46.1 µM), hits mostly cytotoxic; hit rate 1.4% among 400,000; note: % is set by controls: 0 for no effect and ±100 for the full control effect; nearly all actives have a fitted effect of over 60% in size
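Cells are dispensed, compounds pinned in, plates held at 37 °C for 72 h, then CellTiter-Glo is added and luminescence read after 10 minutes. Cell line: parental KB-3-1 in phenol-red-free DMEM, 10% FBS.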
* hit, by the source's call; i = inactive; ? = inconclusive; . = not tested or not shown; [ ] = dose if it differs, or a comment. A selection: hits, their analogues and other compounds. The true share with any hit is near 7.9%. Calls come from the whole dose curve; as a rule, active = well fitted curve in the direction sought with a large enough effect; inconclusive = small, poorly fitted or top-dose-only effect, or another doubt; inactive = no such curve, though single readings can be large; an effect the other way counts as inactive or inconclusive. Potency is the fitted concentration of half-maximal effect.

SMILES	SW480 rereplic	MCF10A rereplic	HT1080NT lethal	HT1080 IDH1KD tx	KB-V1 MDR tox	KB-3-1 tox
CCOC(=O)c1c(C)oc2nc(C)nc(NCCCN3CCN(c4ccccc4OC)CC3)c12	.	.	.	.	i	i
COc1cc(-c2nnc3n2N=C(c2ccccc2)CS3)cc(OC)c1OC	?	?	2.06µM*	1.16µM*	i	?
COc1ccc(-c2ccc3ncnc(NCCc4cnc[nH]4)c3c2)cc1OC	.	.	.	.	i	?
CN(C(=O)CSc1nc2c(c(=O)[nH]1)CCCC2)c1ccccc1	.	.	.	.	i	i
CNC(=O)C1CCC(Cn2c(=O)[nH]c3ccsc3c2=O)CC1 (centres undefined)	.	.	.	.	i	i
Cc1cccc(N2CCN(C(c3cccs3)c3nnnn3C(C)(C)C)CC2)c1C (centres undefined)	-0.2%	5.5%	11.3%	-25.6%	?	i
CC(=O)N1CC(=O)N=C1SCC(=O)Nc1nc(C)c(-c2ccccc2)s1	2.3%	?	?	?	13µM*	?
Cc1ccc(S(=O)(=O)N(C)c2ccc(C(=O)NCC(c3ccco3)N(C)C)cc2)cc1 (centres undefined)	-1.4%	9.2µM*	3.1%[9.24 µM]	6.8%	i	i
CCOC(=O)c1sc(NC(=O)c2ccc(S(=O)(=O)N(CC)CC)cc2)nc1C	5.5%	7.1%	3.5%	0.4%	i	i
NNC(=O)c1cc2cc3ccccc3nc2s1	5.7%	11.6µM*	?	?	i	i
COc1ccc(C2=Nn3c(nnc3-c3ccc(OC)cc3)SC2)cc1	1.84µM*	0.92µM*	?	?	1.3µM*	0.651µM*
O=C(CCS(=O)(=O)c1ccc(Cl)cc1)Nc1nnc(-c2cccs2)o1	1.64µM*	?	-28.2%	-16.7%	i	i
CC1(C)CC[C@]2(C(=O)n3ccnc3)CC[C@]3(C)[C@H](C(=O)C=C4[C@@]5(C)C=C(C#N)C(=O)C(C)(C)[C@@H]5CC[C@]43C)[C@@H]2C1	?	0.517µM*	4.11µM*	3.66µM*	?	?
CCCCn1c(N)c(N(Cc2ccccc2OC)C(=O)C(C)Oc2ccc(Cl)cc2)c(=O)[nH]c1=O (centres undefined)	20.6µM*	-17.5%	-3.8%	-2.9%	i	?
O=C(Nc1cc(Cl)ccc1F)c1ccc(-n2cncn2)c([N+](=O)[O-])c1	65.3%	-1.7%	6.7%	9.8%	i	i
Clc1ccc(CSc2nncn2-c2ccccn2)cc1	3.5%	9.7%	-4.0%	-3.7%	i	i
COc1ccc(OCC(=O)Nc2ccc(OC)c(S(=O)(=O)N3CCCCC3)c2)cc1	16.4µM*	?	-17.7%	?	i	20.6µM*
Nc1ncnc2c1ncn2C1OC(CO)C(O)C1O (centres undefined)	11.3%	-1.7%	19.2%	20.7%	i	i
Cc1ccc(C(=O)N/C(=C\c2ccc(-c3ccccc3[N+](=O)[O-])o2)C(=O)NCCN(C)C)cc1	2.91µM*	-2.1%	?	-27.7%	?	i
O=C(COC(=O)c1c2c(nc3ccccc13)/C(=C\c1ccco1)CC2)NC1CCCC1	6.51µM*	?	0.0%	-12.3%	.	.
Cc1ccc(OCCCNCCO)c(Br)c1	?	?	?	20.6µM*	i	i
COc1ccc(C(=O)N2CCN(Cc3cc(OC)ccc3OC)CC2)cc1	-8.9%	-2.3%	4.4%	20.4%	i	i
Cc1ccc(/C=N/NC(=O)CSc2nnc(-c3ccccc3)n2-c2ccc(Cl)cc2)o1	-5.5%	6.7%	-0.3%	3.8%	i	i
Cc1cc(-c2nn(-c3ccccc3F)cc2CN2CCC(O)CC2)c(C)s1	-1.7%	0.9%	0.0%	-4.3%	i	i
O=C(c1ccccc1)c1cc([N+](=O)[O-])ccc1N1CCOCC1	?	?	1.03µM*	0.731µM*	1.16µM*	1.16µM*
SMILES	SW480 rereplic	MCF10A rereplic	HT1080NT lethal	HT1080 IDH1KD tx	KB-V1 MDR tox	KB-3-1 tox
O=C1c2ccccc2C(=O)N1CCOCCN1C(=O)c2ccccc2C1=O	-9.0%	2.0%	20.0%	12.4%	i	i
CCN(CC)C(=O)c1oc2ccc(S(=O)(=O)N3CC(C)CC(C)C3)cc2c1C (centres undefined)	-21.4%	?	?	?	?	i
Cc1nn(C)c2c1c(C(F)(F)F)cc(=O)n2C(C)C(=O)NCCC(C)C (centres undefined)	.	.	.	.	i	i
Cc1cccc(/C=N/NC(=O)c2ccc(NC(=O)c3ccc(F)cc3)cc2)n1	-29.6%	20.6µM*	-22.6%	-23.9%	i	i
COc1ccc(C(=O)N/N=C/c2cc(Br)ccc2O)cc1OC	?	?	?	?	20.6µM*	?
Cc1[nH]c2ccccc2c1N=Nc1ccc(F)cc1	-0.1%	-3.9%	20.6µM*	?	i	i
O=C(NC1CCCCC1)C(c1cccs1)N(C(=O)Cc1c[nH]c2ccccc12)c1ccc(F)cc1 (centres undefined)	-0.1%	0.5%	-0.8%	1.5%	i	i
CCNS(=O)(=O)c1ccc(C(=O)OCc2cc(=O)oc3cc(OC)ccc23)cc1	?	14.6µM*	10.1%	-8.0%	i	i
OC[C@H]1O[C@@H](n2cnc3c(NCc4ccco4)ncnc32)[C@H](O)[C@@H]1O	?	?	5.8µM*	6.51µM*	i	16.4µM*
Nc1c(C(=O)N2CCCC2)sc2nc3c(cc12)CCCCCC3	5.6%	14.6µM*	6.6%	3.3%	?	i
COc1ccc(C(=O)O/N=C(\N)Cc2ccc(Cl)c(Cl)c2)cc1OC	.	?	14.6µM*	?	?	?
COc1nc(N)c(C#N)c(-c2ccc(N(C)CCC#N)cc2)c1C#N	15.1%	18.4µM*	-0.3%	-7.0%	?	i
O=C(NCc1ccc(Cl)cc1Cl)C1CCN(S(=O)(=O)c2ccc3c(c2)OCCCO3)CC1	-255.4%	-2.9%	0.0%	-20.9%	3.26µM*	?
CCC(=O)N1c2ccccc2CC1C(=O)NCCc1ccc(Cl)cc1 (centres undefined)	.	.	.	.	?	i
CSc1nc(Nc2ccc(Cl)cc2)c(C#N)c(=O)[nH]1	-1.7%	15.1%	-3.7%	-7.3%	5.17µM*	5.17µM*
COc1cccc(CNC(=O)C(=O)NCC(c2ccco2)S(=O)(=O)c2cccs2)c1 (centres undefined)	.	.	.	.	i	i
